Screening data (PubChem)
This is one part of a sample in which hits are shown more often than they occur.
ERAP1 HTS inh: inhibitors of human ERAP1 aminopeptidase | inhibition, % at 10.7 µM | 340,000 compounds, 0.15% hits | Q9NZ08 | recombinant ERAP1, Leu-AMC fluorescence, 60 min;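 active = mean replicate inhibition of at least 30%, or all replicates individually reaching that 30% level; inactive = mean below 30% and not every replicate reaching it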;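 note: 0% = neutral control wells and 100% = L-leucinethiol positive control wells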
HDAC3 inhib: inhibitors of human histone deacetylase 3; AID 2718; inhibition, % at 8.3 µM; recombinant HDAC3, fluorogenic peptide/trypsin coupled, fluorescence; 320,000 compounds, 0.15% hits; O15379; in the data active = inhibition above about 26%, passing the limit was not always enough
ERp5 inh: inhibitors of human ERp5 | ERp5 insulin aggregation, absorbance 650 nm, 90 min | inhibition, % at 9.99 µM | 350,000 compounds, 0.05% hits | AID 651711;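 active = mean replicate inhibition above about 25%, with every replicate also reaching it, limit read from the data, passing the limit was not always enough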
PDI turbidity: inhibitors of human protein disulfide isomerase | PDI insulin aggregation turbidity, A650, 90 min | 350,000 compounds, 0.052% hits | P07237 | inhibition, % at 10 µM | AID 588391;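 active = mean inhibition across replicates of 30% or more, whatever share of single replicates reach that level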
Target sequence (P07237 whole entry, looked up): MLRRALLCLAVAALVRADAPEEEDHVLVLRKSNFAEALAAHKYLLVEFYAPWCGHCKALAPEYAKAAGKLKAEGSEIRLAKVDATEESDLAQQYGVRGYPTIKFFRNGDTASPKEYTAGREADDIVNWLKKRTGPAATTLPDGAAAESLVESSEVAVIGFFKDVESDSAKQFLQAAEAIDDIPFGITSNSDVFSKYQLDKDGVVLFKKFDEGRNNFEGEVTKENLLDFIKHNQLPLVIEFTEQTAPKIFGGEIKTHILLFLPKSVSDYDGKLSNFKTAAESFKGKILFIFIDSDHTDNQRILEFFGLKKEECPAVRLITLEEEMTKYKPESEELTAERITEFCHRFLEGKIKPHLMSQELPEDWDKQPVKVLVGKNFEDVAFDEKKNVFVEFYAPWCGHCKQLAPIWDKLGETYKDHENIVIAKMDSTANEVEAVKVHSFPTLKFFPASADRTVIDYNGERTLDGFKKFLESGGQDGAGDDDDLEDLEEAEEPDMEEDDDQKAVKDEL
SIRT5 block: sirtuin-5 (human) deacylase inhibition; Q9NXA8; Purified SirT5, succinyl-peptide AMC, trypsin-coupled fluorescence; inhibition, % at 15 µM; 330,000 compounds, 1.1% hits; AID 652115; in the data active = inhibition above about 15%
Starred values were filed as active, the others as inactive; ? = inconclusive; nt = no result shown; ! = a repeat was not active.

SMILES	ERAP1 HTS inh	HDAC3 inhib	ERp5 inh	PDI turbidity	SIRT5 block
CCCN1[C@@H]2Cn3c(ccc(-c4ccc(F)cc4)c3=O)[C@H]1[C@@H](C(=O)NCC)[C@@H]2CO	1.1	nt	-1.1	nt	-2.5
COC(=O)c1nc(NC(=O)c2cc(OC)c(OC)c(OC)c2)n[nH]1	1.4	38.8*	-2.2	-6.6	-4.0
COCC#Cc1cnc2c(c1)C(=O)N([C@H](C)CO)C[C@@H](C)[C@H](CN(C)C(=O)NC1CCCC1)O2	0.2	nt	59.3*	nt	1.3
COc1ccc(N2CC(NC(=O)N3CCc4ccccc43)CC2=O)cc1OC (stereo not drawn)	nt	3.7	-7.5	3.7	19.6*
CCOc1cccc(-c2c(C(=O)N/N=C/c3ccc(C)o3)nnn2-c2nonc2N)c1	-1.9	?	26.7*	3.8	8.3
C/C=C/c1ccc2c(c1)O[C@H](CN(C)C(=O)CN(C)C)[C@@H](C)CN([C@H](C)CO)S2(=O)=O	-2.4	nt	11.4	nt	-5.8
O=C(CCN1C(=O)/C(=C/c2cccs2)SC1=S)Nc1ccc(O)cc1	0.0	-1.8	-6.1	10.6	-0.9
CC(C)C#Cc1ccc([C@@H]2[C@@H](CO)N3C(=O)CN(C(=O)c4ccc5c(c4)OCO5)C[C@H]23)cc1	-1.8	nt	0.0	nt	19.7*
CN1CCN(Cc2nc3ccccc3c(=O)n2Cc2nc(-c3ccc4ccccc4c3)cs2)CC1	3.5	6.6	12.9	43.8*!	1.0
CC(C)CC#Cc1ccc2c(c1)O[C@H](CN(C)C(=O)C1CCCCC1)[C@H](C)CN([C@H](C)CO)S2(=O)=O	-4.5	nt	-1.9	nt	2.5
C[C@@H]1CCCCO[C@@H](CN(C)S(=O)(=O)c2ccc(F)cc2)[C@H](C)CN([C@H](C)CO)C(=O)c2cc(NS(=O)(=O)c3ccc(Cl)cc3)ccc2O1	-0.6	nt	1.1	nt	16.5*
O=C(N/N=C/c1ccc[nH]1)c1ccccc1OCc1ccc(F)cc1	nt	3.9	0.5	3.9	21.9*
C[C@H](CO)N1C[C@H](C)[C@@H](CN(C)Cc2cncnc2)Oc2cc(-c3cncnc3)ccc2S1(=O)=O	2.2	nt	-4.2	nt	-1.4
C[C@@H]1CN([C@@H](C)CO)C(=O)c2cccc(NS(=O)(=O)c3ccc(F)cc3)c2O[C@H]1CN(C)S(=O)(=O)c1cn(C)cn1	-0.8	nt	-1.4	nt	7.3
C[C@@H]1CN([C@@H](C)CO)C(=O)c2cc(NC(=O)c3ccncc3)ccc2O[C@@H](C)CCCCO[C@H]1CN(C)C(=O)NC1CCCCC1	1.8	nt	-2.1	nt	6.2
COc1ccc2ccccc2c1C1CC(=O)N2CN(C3CCCCC3)CSC2=C1C#N (stereo not drawn)	-16.6	42.7*	9.1	nt	16.9*
O=S(=O)(Nc1cc(Sc2ncn[nH]2)c(O)c2ccccc12)c1ccccc1	56.1*	nt	-4.2	-5.2	1.4
Cc1nc(CN(C)Cc2nc(Cc3cccc(F)c3)no2)cs1	4.7	-4.5	5.1	2.7	25.5*
COC(=O)C1=NNC2(c3ccc(Cl)cc3)C(=O)N(c3ccccc3)C(=O)C12 (stereo not drawn)	1.0	34.1*	0.9	-2.7	-0.9
C[C@@H]1CN([C@@H](C)CO)C(=O)c2cc(Br)cnc2O[C@H]1CN(C)Cc1cccc(F)c1	0.7	nt	36.9*!	nt	-5.0
O=C(CCN1C(=O)/C(=C/c2cccs2)SC1=S)Nc1ccc(C(=O)O)c(O)c1	-20.7	5.5	-8.5	-1.6	16.0*
COCCN(C(=O)CSc1ncccn1)c1c(N)n(Cc2ccccc2)c(=O)[nH]c1=O	1.0	-1.5	2.0	2.0	6.8
Cc1cnc(C(=O)OCC(=O)C23CC4CC(CC(C4)C2)C3)cn1	4.8	6.0	-1.2	-0.5	17.1*
CC1Cc2ccccc2N1C(=O)NC1CC(=O)N(c2ccc3c(c2)OCCO3)C1 (stereo not drawn)	-2.2	3.6	-0.2	6.7	-0.5
C[C@@]12CC(=O)NC1N(C(=O)c1cccc(C(F)(F)F)c1)C(c1ccccc1OC(=O)c1cccc(C(F)(F)F)c1)C2 (stereo partly drawn)	5.0	41.8*	-0.1	-0.7	3.1
SMILES	ERAP1 HTS inh	HDAC3 inhib	ERp5 inh	PDI turbidity	SIRT5 block
COc1cc(C(=O)Nc2ccncc2)cc(OC)c1OC	-1.0	0.2	-3.1	-4.2	0.5
C[C@H]1CN([C@@H](C)CO)S(=O)(=O)c2ccc(C#Cc3ccc(F)cc3)cc2O[C@@H]1CN(C)S(C)(=O)=O	0.5	nt	0.9	nt	13.3*
COc1cc(/C=N/NC(=O)c2ccncc2)ccc1OC(=O)c1cccc(Br)c1	-0.9	1.8	0.1	-2.6	-3.3
C[C@H](CO)N1C[C@H](C)[C@@H](CN(C)C(=O)NC2CCCCC2)OCCCC[C@H](C)Oc2ccc(NS(=O)(=O)c3ccc(Cl)cc3)cc2C1=O	-1.9	nt	-0.8	nt	0.0
CC1Cc2ccccc2N1C(=O)COc1ccc2c(c1)OCO2 (stereo not drawn)	30.6*	2.2	-0.8	5.3	-1.3
CCCCCCCC/C=C\CCCCCCCC(=O)NCCc1ccc(O)c(O)c1	-0.1	12.3	1.9	2.6	31.7*
O=C(C1CCCCC1)N1C[C@@H]2[C@H](c3ccccc31)[C@@H](CO)N2CC1CCOCC1	-1.7	nt	1.7	nt	2.1
C[C@@H]1CCCCO[C@@H](CN(C)S(=O)(=O)c2ccc(Cl)cc2)[C@H](C)CN([C@@H](C)CO)C(=O)c2cc(NS(=O)(=O)c3ccccc3)ccc2O1	-0.2	nt	6.4	nt	20.8*
CCOC(=O)c1c(C)[nH]c(C)c1C(=O)CSc1nc2ccccc2c(=O)n1-c1ccc(C)cc1	nt	31.5*	nt	12.5	nt
CN(C)CCNc1ccc(CO)c2sc3ccc(O)cc3c(=O)c12	9.4	nt	-7.8	5.6	nt
CC(C)N1CCN(Cc2cc(F)ccc2-n2cccn2)CC1CCO (stereo not drawn)	1.6	-0.2	4.8	-2.8	20.1*
C[C@@H]1CCCCO[C@@H](CN(C)C(=O)C2CCCCC2)[C@@H](C)CN([C@@H](C)CO)C(=O)c2cc(NC(=O)c3ccncc3)ccc2O1	-3.2	nt	-3.2	nt	0.1
C[C@H](CO)N1C[C@H](C)[C@@H](CN(C)Cc2ccc(Cl)c(Cl)c2)OCCCC[C@H](C)Oc2ccc(NC(=O)NC3CCCCC3)cc2C1=O	0.6	nt	3.2	nt	3.3
O=C(Nc1ccnn1C1CCN(C(=O)c2ccc(C(F)(F)F)cc2)CC1)C1CC1	-1.2	0.4	3.2	-3.5	22.6*
C[C@H](CO)N1C[C@H](C)[C@H](CN(C)S(C)(=O)=O)Oc2ccc(NC(=O)Nc3cccc4ccccc34)cc2C1=O	1.1	nt	-1.0	nt	1.2
CO[C@H]1CN(C)C(=O)c2cc(NC(=O)Nc3cccc(F)c3)ccc2OC[C@@H](C)NC[C@@H]1C	-1.6	nt	3.6	nt	-1.6
C[C@H]1CN([C@@H](C)CO)S(=O)(=O)c2ccc(C3=CCCCC3)cc2O[C@H]1CN(C)C(=O)Cc1ccncc1	1.1	nt	1.1	nt	2.3
CCCNC(=O)N(C)C[C@@H]1Oc2ncc(Br)cc2C(=O)N([C@@H](C)CO)C[C@@H]1C	1.5	nt	3.3	nt	-10.1
C[C@@H]1CN([C@H](C)CO)S(=O)(=O)c2ccc(-c3cncnc3)cc2O[C@H]1CN(C)Cc1ccncc1	0.7	nt	1.6	nt	17.1*
